Measured values: PubChem BioAssay (NCATS)
Results filed as inconclusive are left out. Activity calls are given as the source filed them. Calls follow the shape of the dose curve; as a rule, active = well fitted curve in the direction sought with a large enough effect; inconclusive = small, poorly fitted or top-dose-only effect, or another doubt; inactive = no such curve, though single readings can be large; an effect the other way counts as inactive or inconclusive.

How the values were obtained:
[1] = tested on: HEK293; test: Cytotoxic Profiling of Annotated Libraries Using Quantitative High-Throughput Screening (AID 1296008); details: Five cell lines viability, CellTiter-Glo ATP luminescence, 48-72 h; max response: hits give low values; also: nearly all actives have a fitted effect of over 60% in size
Method in brief: (§1)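 Cytotoxicity was measured as CellTiter-Glo ATP luminescence, read after 10 min at room temperature. Compound treatment of the cells lasted 48 or 72 hr at 37 degrees Celsius in a qHTS format.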

[2] = tested on: C33A; test: Primary qHTS to identify gynecologic anti-cancer compounds using libraries of approved drugs and bioactive compounds (AID 1345084); details: Gynecologic cancer cell panel viability, ATPlite luminescence, 48 h; series mostly up to 57.5 µM; also: nearly all actives have a fitted effect of over 55% in size; as to activity change, negative = cytotoxicity: % is scaled to controls: 0 for no effect and ±100 for the full control effect
Method in brief: (§2)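 Measured: luminescence after ATPlite addition (15 min, RT). Exposure: 48 h, 37 C, 5% CO2.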

[3] = tested on: CASKI; test: as above; details: Gynecologic cancer cell panel viability, ATPlite luminescence, 48 h; series mostly up to 57.5 µM
Method in brief: as §2

[4] = tested on: Es-2; test: as above; details: Gynecologic cancer cell panel viability, ATPlite luminescence, 48 h; series mostly up to 57.5 µM
Method in brief: as §2

[5] = tested on: HeLa; test: as above; details: Gynecologic cancer cell panel viability, ATPlite luminescence, 48 h; series mostly up to 57.5 µM
Method in brief: as §2

[6] = tested on: JEG-3; test: as above; details: Gynecologic cancer cell panel viability, ATPlite luminescence, 48 h; series mostly up to 57.5 µM
Method in brief: as §2

[7] = tested on: PA-1; test: as above; details: Gynecologic cancer cell panel viability, ATPlite luminescence, 48 h; series mostly up to 57.5 µM
Method in brief: as §2

[8] = tested on: Hek293T; test: as above; details: Gynecologic cancer cell panel viability, ATPlite luminescence, 48 h, control line for the selectivity index; series mostly up to 57.5 µM
Method in brief: as §2

[9] = tested on: OV90; test: as above; details: Gynecologic cancer cell panel viability, ATPlite luminescence, 48 h; series mostly up to 57.5 µM
Method in brief: as §2

[10] = tested on: CAOV3; test: as above; details: Gynecologic cancer cell panel viability, ATPlite luminescence, 48 h; series mostly up to 57.5 µM
Method in brief: as §2

[11] = tested on: SKOV3; test: as above; details: Gynecologic cancer cell panel viability, ATPlite luminescence, 48 h; series mostly up to 57.5 µM
Method in brief: as §2

[12] = tested on: NIH3T3; test: Cytotoxic Profiling of Annotated Libraries Using Quantitative High-Throughput Screening (AID 1296008); details: Five cell lines viability, CellTiter-Glo ATP luminescence, 48-72 h; max response: hits give low values; also: nearly all actives have a fitted effect of over 60% in size
Method in brief: as §1
Potency is read from the fitted curve at half-maximal effect.

CCCCCCCCC(=O)N[C@H](CN1CCCC1)[C@H](O)c1ccc2c(c1)OCCO2
active: Potency [1] 7.31 µM
inactive: Potency [2] | Potency [3] | Potency [4] | Potency [5] | Potency [6] | Potency [7]

Nc1cccc(CNC(=O)c2ccc(Oc3ccc(OCc4cccc(F)c4)cc3)nc2)c1
inactive: Potency [2] | Potency [3] | Potency [4] | Potency [5] | Potency [8] | Potency [6] | Potency [9] | Potency [7]
active: Potency [1] 11.6 µM

N#C/C(=C1\Nc2ccccc2S1)c1ccnc(NCCc2cccnc2)n1
inactive: Potency [2] | Potency [10] | Potency [3] | Potency [6] | Potency [9]
active: Potency [1] 7.31 µM

C=C1CC(=O)C2OC2(C)CC2OC(=O)C(=C)C2C(O)C1OC(=O)/C(C)=C\C (configuration not stated)
active: Potency [1] 6.4 µM
inactive: Potency [2] | Potency [10] | Potency [3] | Potency [5] | Potency [6] | Potency [9] | Potency [7] | Potency [11]

C=C1CC2[C@@]3(C)C=CC(=O)C(C)(C)C3=C(O)C(=O)[C@@]2(C)C2(C(=O)OC)C(=O)C(C)OC(=O)[C@@]12C (some centres not stated)
inactive: Potency [2] | Potency [3] | Potency [4] | Potency [6]
active: Potency [1] 7.96 µM

C=C1C(=O)OC2/C=C(/C)C3=CC(=O)C(C)(CC(OC(=O)/C(C)=C/COC(C)=O)C12)O3 (configuration not stated)
inactive: Potency [5] | Potency [9]
active: Potency [1] 2 µM | Potency [12] 3.99 µM | Potency [4] 7.08 µM

C/C=C(/C)C(=O)O[C@H]1[C@H](OC(=O)/C(C)=C\C)[C@@]23C(CC1(C)C)[C@]1(CCC4[C@@]5(C)CC[C@H](O[C@@H]6O[C@H](C(=O)O)[C@@H](O)[C@H](O[C@@H]7O[C@H](CO)[C@H](O)[C@H](O)[C@H]7O[C@@H]7O[C@@H](C)[C@H](O)[C@@H](O)[C@H]7O[C@@H]7OC[C@@H](O)[C@H](O)[C@H]7O)[C@H]6O[C@@H]6O[C@H](CO)[C@H](O)[C@H](O)[C@H]6O)C(C)(C)C5CC[C@@]4(C)[C@]1(C)C[C@H]2O)O[C@H]3O (some centres not stated)
active: Potency [1] 1.74 µM
inactive: activity change, negative = cytotoxicity [2] -26.4% [at 6.55 µM] | activity change, negative = cytotoxicity [3] -8.52% [at 6.55 µM] | activity change, negative = cytotoxicity [4] 0.581% [at 6.55 µM] | activity change, negative = cytotoxicity [5] 16.8% [at 6.55 µM]

O=C(Nc1ccc2[nH]nc(-c3ccncc3)c2c1)[C@@H]1CCN(CC(=O)N2CCN(c3ccc(-c4ncccn4)cc3)CC2)C1
active: Potency [1] 10.3 µM
inactive: Potency [2] | Potency [10] | Potency [3] | Potency [8] | Potency [6] | Potency [7] | Potency [11]

C=C1C(=O)O[C@@H]2C3=C(C)CCC[C@]3(C)CC[C@@]12O
inactive: Potency [5] | Potency [6] | Potency [11]
active: Potency [1] 8.2 µM | Potency [12] 14.6 µM

CCC(CC)C(c1ccc(Nc2nc3ccccc3s2)cc1)n1cncn1 (configuration not stated)
active: Potency [1] 10.3 µM | Potency [2] 25.1 µM | Potency [10] 28.2 µM | Potency [5] 35.5 µM | Potency [6] 31.6 µM | Potency [9] 31.6 µM | Potency [7] 22.4 µM

Cn1ncc(Cl)c1-c1cc(C(=O)N[C@H](CN)Cc2ccc(F)c(F)c2)oc1Cl
inactive: Potency [10] | Potency [4] | Potency [5] | Potency [6]
active: Potency [1] 0.366 µM | Potency [2] 2.24 µM | Potency [3] 3.98 µM | Potency [9] 14.1 µM | Potency [11] 4.47 µM

Cc1cc(-c2nc3cc(F)ccc3s2)ccc1NC(=O)[C@@H](N)CCCCN
active: Potency [1] 14.6 µM | Potency [2] 17.8 µM | Potency [10] 28.2 µM | Potency [3] 14.1 µM | Potency [4] 15.8 µM | Potency [5] 14.1 µM | Potency [8] 12.6 µM | Potency [6] 14.1 µM | Potency [9] 8.91 µM | Potency [7] 10 µM | Potency [11] 11.2 µM

C=C1C(=O)O[C@@H]2C[C@@]3(C)CCCC(=C)[C@]3(O)C[C@H]12
active: Potency [1] 13 µM
inactive: Potency [2] | Potency [3] | Potency [4] | Potency [5] | Potency [6] | Potency [9] | Potency [11]

Cc1[nH]c(/C=C2\C(=O)Nc3ccc(F)cc32)c(C)c1C(=O)NCCN1CCCC1
inactive: Potency [2] | Potency [3] | Potency [4] | Potency [8] | Potency [6] | Potency [9]
active: Potency [1] 14.6 µM | Potency [11] 15.8 µM

CC[C@@H](C)[C@@H]1OC2(C=C[C@H]1C)C[C@@H]1C[C@H](C/C=C(\C)[C@H](O[C@H]3C[C@H](OC)[C@H](O[C@H]4C[C@H](OC)[C@H](NC(C)=O)[C@H](C)O4)[C@H](C)O3)[C@H](C)/C=C/C=C3\CO[C@H]4[C@H](O)C(C)=C[C@@H](C(=O)O1)[C@@]34O)O2 (some centres not stated)
inactive: Potency [2] | Potency [10] | Potency [3] | Potency [4] | Potency [9]
active: Potency [1] 3.21 µM

N#Cc1cc(CN2CCC(Nc3ncnc4sc(Cl)cc34)CC2)ccc1F
inactive: Potency [2] | Potency [10] | Potency [3] | Potency [5] | Potency [6]
active: Potency [1] 14.6 µM

Cn1sc(=O)n(Cc2ccccc2)c1=O
active: Potency [1] 6.51 µM
inactive: Potency [2] | Potency [3] | Potency [4] | Potency [5] | Potency [9] | Potency [7] | Potency [11]

Clc1ccc(Nc2nc3ccccc3c3nc(C4CCCCC4)[nH]c23)cc1Cl
inactive: Potency [3] | Potency [6] | Potency [11]
active: Potency [1] 11.6 µM | Potency [12] 20.6 µM

N#Cc1ccc2ncnc(NCCc3ccccc3)c2c1
active: Potency [1] 18.4 µM
inactive: Potency [2] | Potency [10] | Potency [3] | Potency [4] | Potency [5] | Potency [6] | Potency [9] | Potency [7] | Potency [11]
